TAG inh: inhibitors of triacylglycerol accumulation | inhibition, % at 12.5 µM | actives 0.66% (n = 230,000) | H9c2 cells, Nile Red lipid (TAG) fluorescence; cells loaded with 200 µM oleic acid;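 active = pattern-corrected inhibition of lipid staining of at least 50% with the nuclear-stain viability signal not falling by more than 50%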;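 note: 0% = DMSO wells and 100% = triacsin C control wells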
Jurkat NFkB inh: lowers PMA/ionomycin-induced NF-kB signal in Jurkat cells | actives 0.53% (n = 330,000) | PMA/ionomycin-induced NF-kB luciferase reporter, luminescence | inhibition, % at 4 µM | AID 435003; in the data active = inhibition above about 50%
Gli-Sufu antag: antagonists of Gli-Sufu signaling | Sufu-KO-LIGHT fibroblasts, Gli luciferase reporter luminescence | inhibition, % at 5 µM | actives 0.74% (n = 340,000) | AID 588413;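 active = inhibition above about 55%, limit read from the data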;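 note: 0% = DMSO-treated cells and 100% = wells with medium but no cells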
NR2F2 inh: blocks human COUP-TFII nuclear receptor | P24468 | HEK293T NGFI-A luciferase reporter, luminescence | inhibition, % at 8.6 µM | actives 0.7% (n = 370,000);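 active = inhibition above a per-plate cutoff, mean inhibition of test wells between control levels plus 3 SD, cut at about 38% in these data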;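 note: cells cotransfected with COUP-TFII expression vector driving the NGFI-A reporter; 0% = median of COUP-TF2 test wells and 100% = reporter-only cells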
Target sequence (P24468 whole entry, looked up): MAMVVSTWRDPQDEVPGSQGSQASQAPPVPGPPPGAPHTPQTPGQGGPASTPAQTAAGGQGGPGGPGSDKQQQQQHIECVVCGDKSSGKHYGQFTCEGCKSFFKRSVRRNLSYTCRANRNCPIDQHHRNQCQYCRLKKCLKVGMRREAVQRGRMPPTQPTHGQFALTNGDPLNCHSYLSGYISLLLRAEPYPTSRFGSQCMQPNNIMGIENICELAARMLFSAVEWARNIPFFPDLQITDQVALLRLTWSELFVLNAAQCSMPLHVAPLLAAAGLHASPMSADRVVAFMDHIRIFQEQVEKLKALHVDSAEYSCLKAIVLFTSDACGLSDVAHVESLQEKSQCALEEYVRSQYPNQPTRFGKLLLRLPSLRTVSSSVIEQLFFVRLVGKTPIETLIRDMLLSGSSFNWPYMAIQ
697 NFkB inh: lowers PMA/ionomycin-induced NF-kB signal in 697 B cells | actives 0.33% (n = 330,000) | inhibition, % at 4 µM | 697 B-cell NF-kB luciferase reporter, 16 h; in the data active = inhibition above about 35%
H9c2 protect: modulators protecting cardiomyocytes from myocardial damage | protection from H2O2 cell death, % at 20 µM | H9c2 cardiomyocytes, H2O2 injury protection, ATPLite, 2 h | actives 0.63% (n = 360,000);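 active = compounds giving at least 50% protection of heart cells from peroxide-induced death in the single-dose screen, raw or plate-pattern-corrected value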;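 note: 0% = DMSO wells with peroxide and 100% = DMSO wells without peroxide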
Gal4-VP16 ctr: counter-screen for COUP-TFII antagonists: inhibitors of VP16; shares compounds with NR2F2 inh; HEK293 Gal4-VP16 luciferase reporter, luminescence; inhibition, % at 8.5 µM; actives 25% (n = 2,500); AID 687007; in the data active = inhibition above about 13%
COUP-TFII conf: confirmation of human COUP-TFII (NR2F2) inhibitors. shares compounds with NR2F2 inh. actives 45% (n = 2,500). HEK293 NGFI-A luciferase reporter, luminescence. inhibition, % at 8.5 µM;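 active = mean inhibition over three repeats above a set limit taken from the earlier primary screen, cut at about 38% in these data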;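 note: 100% = cells given the luciferase reporter alone without the COUP-TF2 vector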
* = called active by the depositor; nt = not tested or not shown. In the library only some 2.6% were active in any assay of this set; here they are far more common.

SMILES | TAG inh | Jurkat NFkB inh | Gli-Sufu antag | NR2F2 inh | 697 NFkB inh | H9c2 protect | Gal4-VP16 ctr | COUP-TFII conf
CCc1ccc(N/C(N)=N/c2nc(CSc3ccccn3)cc(=O)[nH]2)cc1 | nt | 16 | 48 | -1 | -50 | -17 | nt | nt
O=C(CCN1CCOCC1)c1ccc(N2CCCCC2)cc1 | nt | 3 | -23 | 60* | 26 | -4 | 39* | 40*
N#Cc1ccc(-c2ccc(OCC(=O)Nc3cccnc3)cc2)cc1 | -22 | 35 | -2 | 47* | 3 | -12 | -4 | 23
C=CCCC[C@H]1OC(=O)[C@H](C)NC(=O)[C@H](C(C)C)NC(=O)[C@@H]2CCCN2C(=O)[C@H](Cc2ccccc2)OC(=O)[C@@H](C(C)C)N(C)C(=O)[C@H](C(C)C)NC(=O)C1(C)C | nt | nt | nt | -3 | nt | nt | nt | nt
O=C(c1cc2c(s1)-c1ccccc1S(=O)(=O)C2)N1CCN(Cc2ccccc2)CC1 | -1 | 17 | -3 | 39* | -40 | -10 | -14 | 26
CC(C)Oc1cccc(C(=O)C2CCCN(Cc3cnc(N4CCOCC4)s3)C2)c1 (stereo not drawn) | -2 | 33 | 19 | 37* | -24 | -8 | -1 | 15
Cc1nc2ccccc2n1Cc1ccccc1Br | nt | 10 | 49 | 41* | -26 | -13 | -4 | 10
CC1(C(=O)Nc2ccccc2)CCN1C(=O)C1(c2ccc(Cl)cc2)CC1 (stereo not drawn) | 0 | nt | nt | 76* | nt | 1 | 4 | 14
COc1cccc(NC(=O)Nc2c(-c3ccc(C(F)(F)F)cc3)nc3ncccn23)c1 | nt | nt | nt | -11 | nt | nt | nt | nt
CCCc1nc2ccccc2c(C(=O)OC(C)C(=O)NCc2ccc3c(c2)OCO3)c1CC (stereo not drawn) | nt | -4 | 12 | 4 | -6 | 2 | nt | nt
COc1ccc(-c2coc3c(C(=O)Nc4cccnc4)cccc23)c(C)c1 | -26 | nt | nt | 55* | nt | -8 | -16 | 18
COC(=O)[C@]12C[C@H](CC(=O)N3CCSCC3)C(=O)N(Cc3ccc4c(c3)OCO4)C1=C[C@H](COCc1ccccc1)O[C@@H]2C | nt | nt | nt | 3 | nt | nt | nt | nt
COc1ccccc1-c1nnc(SCC(=O)c2c(N)n(C3CC3)c(=O)[nH]c2=O)o1 | 13 | -1 | -7 | -2 | 12 | 4 | nt | nt
COc1ccc(-c2sc3ccc(N4CCOCC4)cc3c2C#CCO)cc1 | 26 | 28 | -7 | 74* | -34 | -9 | -11 | 53*
CC(=O)c1ccc(OCC(=O)Nc2cccc(S(=O)(=O)N3CCCC3)c2)cc1 | -7 | 13 | 24 | 43* | -24 | -23 | -8 | 13
CCC[C@H]1[C@@H](NC(=O)NCC)CC[C@@]23CCCN2C(=O)CCC[C@@H]13 | nt | nt | nt | 14 | nt | nt | nt | nt
Oc1ccc2ccccc2c1CN1CCCCC1 | -7 | nt | 23 | 45* | nt | -3 | -4 | 3
O=C(O)/C=C/c1ccc([N+](=O)[O-])o1 | 7 | 5 | 3 | -11 | 8 | -6 | nt | nt
CC(=O)CC[C@H]1CC[C@]2(CCCN(S(=O)(=O)C3CCCCC3)C2)O1 | nt | nt | nt | 7 | nt | nt | nt | nt
CC[C@H](C)[C@@H]1NC(=O)[C@@H](CC(C)C)NC(=O)[C@H](C(C)C)NC(=O)[C@H]2CSSC[C@H](NC1=O)C(=O)N2 | nt | nt | nt | 106* | nt | -6 | 96* | 112*
Cc1noc(C)c1COC(=O)c1cccc(S(=O)(=O)N2CCCCCC2)c1 | 3 | 26 | 8 | 60* | -32 | -39 | 4 | 36
O=C(O)/C=C/c1cnc2ccccc2n1 | -4 | 7 | 26 | 2 | 16 | -2 | nt | nt
CC(=O)Nc1cc(-c2ccc(F)cc2)cn2c(-c3ccc(F)cc3)cnc12 | -1 | nt | nt | -1 | nt | 2 | nt | nt
O=S(=O)(Nc1cc(Sc2ncn[nH]2)c(O)c2ccccc12)c1ccccc1 | nt | 40 | -8 | 72* | -20 | -16 | 2 | 12
COc1ccc(CN(C2CCCC2)S(=O)(=O)c2ccc(-n3cnnn3)cc2)cc1OC | 13 | -1 | -9 | 7 | -30 | 4 | nt | nt
SMILES | TAG inh | Jurkat NFkB inh | Gli-Sufu antag | NR2F2 inh | 697 NFkB inh | H9c2 protect | Gal4-VP16 ctr | COUP-TFII conf
CC(C)NC(=O)N[C@@H]1C[C@@H]2O[C@@H](CO)CC[C@@H]2O[C@@H]1CCc1ccc(-c2ccc(F)cc2)cc1 | nt | nt | nt | -26 | nt | nt | nt | nt
CCCNc1nc2c(c(=O)n(C)c(=O)n2C)n1CCc1ccccc1 | nt | 18 | 32 | 19 | -40 | -11 | nt | nt
Cc1cccc(OCCCC(=O)Nc2ccc(Cl)c(S(=O)(=O)N3CCOCC3)c2)c1 | 0 | 10 | -3 | 39* | -13 | -4 | 11 | 39*
COc1c(C=O)c2c(c(OC)c1OC)-c1ccc(OC)c(=O)cc1C(NC(C)=O)CC2 (stereo not drawn) | 42 | nt | 43 | -72 | nt | 10 | nt | nt
COc1ccc(Cc2noc(CN3CCN(c4ccc(Cl)cn4)CC3)n2)cc1OC | -25 | 13 | 2 | 41* | -10 | -7 | -7 | 13
CC(=O)Nc1ccc(NC2=C/C(=N/S(=O)(=O)c3cccs3)c3ccccc3C2=O)cc1 | nt | 18 | -11 | 50* | -17 | -17 | 17* | 23
C/C(=N\OCc1ccc(C#N)cc1)c1ccccc1 | -7 | -117 | -76 | -24 | -123 | -4 | nt | nt
c1ccc(-c2cccc(CNc3nc(-c4ccccn4)nnc3-c3ccccc3)c2)cc1 | nt | nt | nt | 51* | nt | nt | -2 | 8
COC(=O)c1ccc(CN2C(=O)[C@]3(OCCC=C[C@H]3C)c3cc(OC)ccc32)cc1 | nt | nt | nt | -11 | nt | nt | nt | nt
Clc1ccccc1Cn1ccc2ccc(-c3ccc4ccn(Cc5ccccc5Cl)c4c3)cc21 | nt | nt | nt | -7 | nt | nt | nt | nt
COc1ccc(OC)c(CN2C(=O)CCCC2(C)c2nnnn2C2CCCC2)c1 (stereo not drawn) | nt | nt | nt | -6 | nt | nt | nt | nt
COc1cccc(CNC(=O)[C@H]2CCCN2C(=O)[C@H]2CCCN2C(=O)N2CCCCC2)c1 | nt | nt | nt | 3 | nt | nt | nt | nt
O=C(NCc1ccco1)C1CCCN(S(=O)(=O)c2cccs2)C1 (stereo not drawn) | nt | nt | nt | 1 | nt | nt | nt | nt
COc1ccc(-c2ncn(CCc3ccccc3OC)c2CC(C)C)cc1 | nt | nt | nt | 30 | nt | nt | nt | nt
CC(=O)Nc1ccc(NC(=O)c2ccc3sc([C@H]4C[C@H](O)[C@@H](CO)O4)nc3c2)cc1 | -13 | nt | nt | 2 | nt | 4 | nt | nt
Cc1ccc(-c2cc(C#N)c3n(c2=O)CCC3)cc1 | nt | nt | nt | 8 | nt | nt | nt | nt
CCN(CC)S(=O)(=O)c1cccc(NC(=O)c2ccc(-n3nc(C)cc3C)cc2)c1 | nt | 15 | 5 | 65* | -114 | -3 | 9 | 33
Cc1ccc(OCCN2CCN(C(=O)CCC(=O)Nc3nnc(C(C)C)s3)CC2)cc1 | -5 | 16 | -3 | 41* | -18 | -14 | -6 | 22
O=C(N/N=C/c1ccc([N+](=O)[O-])s1)c1ccccc1 | -11 | -1 | 35 | 38* | -6 | -4 | 31* | 29
Cc1ccc(NC(=O)c2cc(S(=O)(=O)N3CCCCC3)cs2)cc1 | nt | 5 | 1 | 48* | -10 | -11 | 2 | 19
Cc1cc2c(NCc3ccccc3)ncnc2s1 | -12 | 13 | 41 | 49* | -29 | -24 | -4 | 26
